This note sets out measurements from PubChem BioAssay (NCI).

The panel holds about 83,000 compounds, 20% with a hit somewhere; the sample as a whole holds those more often.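 48-hour exposure, single concentration, 96-well plates; percent growth endpoint where 0 means no net growth. Active: below 10.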 Unmarked numbers belong to inactive results. Active and inactive are the calls of the source.

The test system of the assay is HCC-2998 colon. Put plainly: NCI-60 one-dose screen, 48 h (100 = growth as untreated, 0 = no growth, -100 = all killed). The note with it: 10 µM. How it is done:
Growth inhibition of the HCC-2998 human tumor cell line is measured as a screen for anti-cancer activity. Cells are grown in 96 well plates and exposed to the test compound for 48 hours. Compounds are tested at a single concentration, which is 10^-5 M for most compounds. The reported endpoint is percent growth (GI% or GIPRCNT), where numbers from 0 - 100% represent growth inhibition, and numbers from -100% - 0 represent cell death. For example, a value of 40 represents 60% growth inhibition. A value of 0 means no net growth occurred over the course of the experiment. A value of -40 indicates 40% of cells at the beginning of the experiment died by the end of the experiment. A value of -100 means all cells are dead at the end of the experiment.
NCI-60 Human Tumor Cell Lines Screen was performed using the standard one-dose NCI protocol, which is described in more detail at https://dtp.cancer.gov/discovery_development/nci-60/default.htm.
Compounds with GIPRCNT values below 10 were considered active. Activity score was based on GIPRCNT using the following formula: […]
Score is 0 for GIPRCNT values of 100 or above, 50 for GIPRCNT values of 0, and 100 for GIPRCNT values of -100.
`FC(F)(F)c1ccc(-c2cnc(Cl)nc2NC2CCCCCC2)cc1`: the growth was 67.9%. With `C[C@]12CC[C@H]3[C@@H](CC=C4C[C@@H](O)CC[C@@]43C)[C@@H]1CC[C@@H]2C(=O)C/C=N/O` the figure was 94.1%. The result for `CCOC(=O)c1cc2c(n1Cc1cc(OC)cc(OC)c1)-c1oncc1CC2` reads 19.4%; that for `Cc1cc(C(C)(C)CC(C)(C)C)ccc1OCCOCC[N+](C)(C)Cc1ccccc1`, -60.6% (active); that for `Nc1cc2c(cc1Cl)-c1ccc(Cl)cc1C2=O`, 101%.

`Cc1cc(C)c(/C=C2\C(=O)Nc3ccc(NC(=O)CCCCCCC(=O)NO)cc32)[nH]1`: the growth was 40.2%. On to `CCOC(=O)CSC(=S)SCC(=O)OCC`, for which the growth was 105%. With `Cc1ccc(-c2cc(C(=O)Nc3ccc(S(=O)(=O)N4CCCCC4)cc3)[nH]n2)c(O)c1` the figure was 68.8%; with `NC(N)=NS(=O)(=O)c1ccc(Nc2ccc3nnc(-c4ccncc4)n3n2)cc1`, 99.1%.

Consider `O=c1c2cccc3c(Nc4ccc(Br)cn4)ccc(c32)c2nc3ccccc3n12`, for which the growth is 74.8%. Take `O=C(CCCC(=O)N/N=C/c1cc(Cl)ccc1O)N/N=C\c1cc(Cl)ccc1O`: the growth is 29.2%. As to `O=[N+]([O-])c1ccc(S(=O)(=O)OCCCCOS(=O)(=O)c2ccc([N+](=O)[O-])cc2)cc1`, the growth was 100%. In the case of `COc1ccc(C2C=C(c3ccc(Cl)cc3)N=C3SC=CN32)c(Br)c1` (stereo not given), the growth is 86.9%.

Regarding `COc1ccc(-c2cc(/C=C3\C(=O)Nc4cc(Cl)ccc43)[nH]n2)cc1`, the growth is 56.7%. With `COc1ccc(Nc2ccnc(N3CCN(c4ccnc5cc(Cl)ccc45)CC3)n2)cc1` the figure was 15.8%. The result for `O=C(NNc1nc(N2CCCC2)nc(N2CCCC2)n1)c1ccccc1` reads 106%; that for `CCCn1c(=O)c2c(nc(-c3cccc(OCCCCl)c3)n2C)n(CCC)c1=O`, 69.7%; that for `O=C(N/N=C\c1cc(Cl)ccc1O)c1ccncc1`, 45.2%. Turning to `Fc1cc(-c2ncc(-c3cc(F)c(F)c(F)c3)c(NC3CCCCCC3)n2)cc(F)c1F`, the growth was 127%. The result for `CC(Oc1ccc(Cl)cc1)c1ccccc1` (stereo not given) reads 115%; that for `COC(=O)c1c(C)nc(Nc2nc3ccccc3s2)nc1-c1ccc(Cl)cc1Cl`, 108%; that for `Nc1ccc2c(c1)Cc1cc(N)c(Cl)cc1-2`, 103%. Regarding `Nc1c(CNCc2nnn(Cc3ccccc3)c2N)nnn1Cc1ccccc1`, the growth is 98.7%. Consider `CC(C)C(C)C(N)C(=O)O` (stereo not given), for which the growth was 101%. As to `COc1ccc(C2C=C(c3ccc(OC)c(OC)c3)N=C3SC=CN32)c(Br)c1` (stereo not given), the growth was 95%. The result for `COc1ccc(C2CC(c3ccc(-c4ccccc4)cc3)=NN2c2ccc(S(N)(=O)=O)cc2)cc1` (stereo not given) reads 58.2%; that for `Nc1nc2c(ncn2C2OC3COP(=O)(O)OC4C(COP(=O)(O)OC2C3O)OC(n2cnc3c(N)ncnc32)C4O)c(=O)[nH]1` (stereo not given), 99.3%. On to `S=C(Cc1ccc(-c2ccccc2)cc1)N1CCOCC1`, for which the growth is 103%. `C=CCOc1ccc2c(c1)CC[C@@H]1[C@@H]2CC[C@]2(C)C(=O)/C(=N/O)C[C@@H]12`: the growth is 27%. With `COc1cc(C(c2c[nH]c3ccccc23)N2CCCC2)ccc1OCc1ccccc1` (stereo not given) the figure was 96.2%; with `COc1ccc2c(=O)cc(C(Cl)(Cl)Cl)oc2c1`, -30% (active).

In the case of `O=C(COc1ccc(-c2nc3ccccc3[nH]2)cc1)N=Nc1c(O)[nH]c2ccccc12`, the growth was 109%.

Regarding `O=NN(CCCl)C(=O)Nc1ccc(NC(=O)N(CCCl)N=O)cc1`, the growth is 105%.

`COc1cccc2c1O/C(=C\c1ccc([N+](=O)[O-])s1)C2=O`: the growth is 89.7%.

As to `Clc1ccc(-c2nc(-c3cccs3)cn3ccnc23)cc1`, the growth is 47.8%. With `CCc1nn2c(-c3cc(OC)c(OC)c(OC)c3)c(-c3cc(OC)c(OC)c(OC)c3)nc2s1` the figure was 102%. With `Cc1ccc(-c2cc(-c3cccc(Nc4ccnc5cc(Cl)ccc45)c3)nc3nc(N)[nH]c(=O)c23)cc1` the figure was 91.5%. `Cc1[nH]nc2c(=S)[nH]c(=O)[nH]c12`: the growth is 106%.

For `C#CCNCCCN1C(=O)c2ccc3c4c(ccc(c24)C1=O)C(=O)N(CCCNCC#C)C3=O`, the growth was -90% (active).

Consider `N=C(N)c1ccc(-c2ccc(-c3cccs3)s2)nc1`, for which the growth was -52.7% (active).
